# According to PubChem BioAssay AID1159580 (chemical genetic matrix, 2015):
# Where “and” joins values, the source holds several entries; their conditions need not be identical. Identical values can stand only once. Hit rate of the full screen: of about 5,500 compounds, about 2,000 (36%) were called active. Not shown: some 18% with an inconclusive outcome. The list shows a part of the results. Values without a mark were called inactive. Rule as the data show it: active = normalized growth mostly below about 0.91 (no sharp cut-off); inconclusive = no clear call, values can overlap the other calls; inactive = mostly above about 0.92.
# Test: chemical genetic growth profiling, strain panel (AID 1159580);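 also: tested at 20 µM; growth read once vehicle control cultures reached saturation at 30 °C; 1 = growth at the plate median or of vehicle wells; lower values mean less growth of the strain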
# Details: S. cerevisiae deletion strains, growth OD
structure (smiles),measurement,setting,value
Oc1cc(O)c2c(c1)O[C@H](c1cc(O)c(O)c(O)c1)[C@H](O)C2,normalized growth,"locus YAL021C, strain ccr4, hits give low values",0.992
same,normalized growth,"locus YAL026C, strain drs2, hits give low values",1.02
same,normalized growth,"locus YAL030W, strain snc1, hits give low values",1.01
same,normalized growth,"locus YBL061C, strain skt5, hits give low values",1.02
same,normalized growth,"locus YBR009C, strain hhf1, hits give low values",1.02
same,normalized growth,"locus YBR021W, strain FUR4, hits give low values",1.03
same,normalized growth,"locus YBR023C, strain chs3, hits give low values",1.02
same,normalized growth,"locus YBR171W, strain sec66, hits give low values",1.03
same,normalized growth,"locus YBR229C, strain ROT2, hits give low values",0.996
same,normalized growth,"locus YBR231C, strain swc5, hits give low values",1
same,normalized growth,"locus YBR279W, strain paf1, hits give low values",1.01
same,normalized growth,"locus YCL011C, strain gbp2, hits give low values",1.02
same,normalized growth,"locus YCL016C, strain dcc1, hits give low values",1.02
same,normalized growth,"locus YCL029C, strain bik1, hits give low values",0.986
same,normalized growth,"locus YCL061C, strain MRC1, hits give low values",1.02
same,normalized growth,"locus YCL069W, strain vba3, hits give low values",1.02
same,normalized growth,"locus YCR088W, strain abp1, hits give low values",1.02
same,normalized growth,"locus YDL005C, strain med2, hits give low values",1.03
same,normalized growth,"locus YDL035C, strain GPR1, hits give low values",1.03
same,normalized growth,"locus YDL040C, strain nat1, hits give low values",1.01
same,normalized growth,"locus YDL074C, strain BRE1, hits give low values",0.981
same,normalized growth,"locus YDL101C, strain DUN1, hits give low values",0.985
same,normalized growth,"locus YDL185W, strain tfp1, hits give low values",0.983
same,normalized growth,"locus YDL192W, strain arf1, hits give low values",0.982
same,normalized growth,"locus YDR001C, strain nth1, hits give low values",1.02
same,normalized growth,"locus YDR069C, strain doa4, hits give low values",0.993
same,normalized growth,"locus YDR101C, strain arx1, hits give low values",0.985
same,normalized growth,"locus YDR137W, strain rgp1, hits give low values",1.06
same,normalized growth,"locus YDR150W, strain NUM1, hits give low values",0.995
same,normalized growth,"locus YDR159W, strain sac3, hits give low values",1.18 [resistant] (active)
same,normalized growth,"locus YDR162C, strain NBP2, hits give low values",1.02
same,normalized growth,"locus YDR195W, strain ref2",1.05
same,normalized growth,"locus YDR297W, strain sur2, hits give low values",1.02
same,normalized growth,"locus YDR318W, strain mcm21, hits give low values",0.999
same,normalized growth,"locus YDR334W, strain swr1, hits give low values",1.02
same,normalized growth,"locus YDR335W, strain msn5, hits give low values",1.01
same,normalized growth,"locus YDR388W, hits give low values",0.988
same,normalized growth,"locus YDR392W, strain spt3, hits give low values",1.02
same,normalized growth,"locus YDR502C, strain sam2, hits give low values",1.02
same,normalized growth,"locus YEL003W, strain gim4, hits give low values",1.02
same,normalized growth,"locus YEL037C, strain rad23, hits give low values",1.01
same,normalized growth,"locus YEL061C, strain CIN8 (second series), hits give low values",1.03
same,normalized growth,"locus YEL061C, strain CIN8, hits give low values",0.999
same,normalized growth,"locus YER015W, strain faa2, hits give low values",0.999
same,normalized growth,"locus YER016W, strain bim1, hits give low values",1.02
same,normalized growth,"locus YER110C, hits give low values",0.984
same,normalized growth,"locus YER111C, strain swi4, hits give low values",1.01
same,normalized growth,"locus YER155C, strain BEM2 (second series), hits give low values",1.01
same,normalized growth,"locus YER155C, strain BEM2, hits give low values",1.01
same,normalized growth,"locus YER167W, strain BCK2, hits give low values",1.02
same,normalized growth,"locus YFR010W, strain ubp6, hits give low values",1.02
same,normalized growth,"locus YGL078C, strain dbp3, hits give low values",0.993
same,normalized growth,"locus YGL086W, strain mad1, hits give low values",0.993
same,normalized growth,"locus YGL167C, strain pmr1, hits give low values",1.01
same,normalized growth,"locus YGL173C, strain kem1, hits give low values",1.02
same,normalized growth,"locus YGL227W, strain vid30, hits give low values",1.02
same,normalized growth,"locus YGL240W, strain doc1, hits give low values",1.03
same,normalized growth,"locus YGL248W, strain PDE1, hits give low values",0.991
same,normalized growth,"locus YGL253W, strain hxk2, hits give low values",1.03
same,normalized growth,"locus YGR135W, strain pre9, hits give low values",0.99
same,normalized growth,"locus YGR252W, strain gcn5, hits give low values",1.02
same,normalized growth,"locus YHR013C, strain ard1, hits give low values",1.03
same,normalized growth,"locus YHR027C, strain rpn1, hits give low values",1.02
same,normalized growth,"locus YHR030C, strain SLT2, hits give low values",0.992 and 0.996
same,normalized growth,"locus YHR079C, strain IRE1 (second series), hits give low values",1.01
same,normalized growth,"locus YHR079C, strain IRE1, hits give low values",1.01
same,normalized growth,"locus YHR094C, strain hxt1, hits give low values",0.983
same,normalized growth,"locus YHR129C, strain ARP1, hits give low values",0.997
same,normalized growth,"locus YHR142W, strain chs7, hits give low values",1.04
same,normalized growth,"locus YHR200W, strain rpn10, hits give low values",0.994
same,normalized growth,"locus YIL066C, strain RNR3, hits give low values",1.01
same,normalized growth,"locus YIL073C, strain SPO22, hits give low values",1.01
same,normalized growth,"locus YIL125W, strain kgd1, hits give low values",0.997
same,normalized growth,"locus YIR030C, strain dcg1, hits give low values",1
same,normalized growth,"locus YJL092W, strain hpr5, hits give low values",1.02
same,normalized growth,"locus YJL095W, strain BCK1 (second series), hits give low values",1.02
same,normalized growth,"locus YJL095W, strain BCK1, hits give low values",0.947 and 1.01
same,normalized growth,"locus YJL115W, strain asf1, hits give low values",1.03
same,normalized growth,"locus YJL129C, strain trk1, hits give low values",1.08
same,normalized growth,"locus YJL134W, strain LCB3, hits give low values",0.992
same,normalized growth,"locus YJL154C, strain vps35, hits give low values",1.02
same,normalized growth,"locus YJL164C, strain tpk1, hits give low values",1.01
same,normalized growth,"locus YJL166W, strain qcr8, hits give low values",1.02
same,normalized growth,"locus YJL168C, strain set2, hits give low values",1
same,normalized growth,"locus YJL187C, strain SWE1 (second series), hits give low values",0.952
same,normalized growth,"locus YJL187C, strain SWE1, hits give low values",1.02
